Columns and labels:
Test in all cases: DAPPL (digital affinity profiling via proximity ligation, sequencing); 10 mM Tris-HCl pH 7.5, 50 mM NaCl, 1 mM DTT, 4% glycerol, room temperature, 30 min; GST-TFs on glutathione beads, 16-mer random dsDNA library, 0.1% formaldehyde crosslink after washing; high values mean tight binding
Conditions in all cases: protein: recombinant; tags: N-terminal GST; dsDNA, one strand shown
FLI1 = target: T1, FLI1 (Homo sapiens, UniProt Q01543 1-452)
T1 sequence: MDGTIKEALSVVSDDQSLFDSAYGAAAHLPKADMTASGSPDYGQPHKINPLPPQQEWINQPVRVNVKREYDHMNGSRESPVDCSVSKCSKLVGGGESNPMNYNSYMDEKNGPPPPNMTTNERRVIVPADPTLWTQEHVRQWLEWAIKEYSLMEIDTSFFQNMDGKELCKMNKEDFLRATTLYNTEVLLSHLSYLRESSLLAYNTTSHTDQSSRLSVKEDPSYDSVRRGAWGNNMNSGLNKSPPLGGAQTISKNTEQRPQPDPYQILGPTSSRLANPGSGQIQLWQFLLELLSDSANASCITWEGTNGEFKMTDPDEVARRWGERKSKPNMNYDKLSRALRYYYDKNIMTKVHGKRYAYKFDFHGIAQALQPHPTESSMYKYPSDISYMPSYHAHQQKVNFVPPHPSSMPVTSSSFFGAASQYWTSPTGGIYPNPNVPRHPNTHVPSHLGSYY
How it was run: (§1)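 Human transcription factors carrying a GST fusion were produced in yeast, bound to glutathione beads, tagged with DNA barcodes and pooled together with a tag-only sample. Each pool was held with 200 nmole of a random double-stranded 16-mer DNA library in Tris/NaCl/DTT/glycerol buffer for 30 min at room temperature, then washed, crosslinked in 0.1% formaldehyde, proximity-ligated with BsaI/T4 ligase (1 h, 37 °C), PCR-amplified and sequenced on an Illumina NextSeq500. Binding signal is the read frequency of each hexamer for a given factor divided by its frequency in the tag-only sample.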

ELK1 = target: T2, ELK1 (Homo sapiens, UniProt P19419 1-428)
T2 sequence: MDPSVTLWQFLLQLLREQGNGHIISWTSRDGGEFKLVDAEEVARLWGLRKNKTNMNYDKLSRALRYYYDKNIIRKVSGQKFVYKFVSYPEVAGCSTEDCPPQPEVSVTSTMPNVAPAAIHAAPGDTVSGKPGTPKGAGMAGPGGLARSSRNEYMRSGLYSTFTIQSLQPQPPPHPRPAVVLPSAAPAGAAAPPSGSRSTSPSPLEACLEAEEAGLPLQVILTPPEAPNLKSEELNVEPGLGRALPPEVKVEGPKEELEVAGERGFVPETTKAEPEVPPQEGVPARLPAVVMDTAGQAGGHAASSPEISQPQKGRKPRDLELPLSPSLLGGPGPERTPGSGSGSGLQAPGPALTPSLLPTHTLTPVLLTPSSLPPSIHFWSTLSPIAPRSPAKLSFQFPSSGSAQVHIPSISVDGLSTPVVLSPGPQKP
How it was run: as §1

GABPA = target: T3, GABPA (Homo sapiens, UniProt Q06546 1-454)
T3 sequence: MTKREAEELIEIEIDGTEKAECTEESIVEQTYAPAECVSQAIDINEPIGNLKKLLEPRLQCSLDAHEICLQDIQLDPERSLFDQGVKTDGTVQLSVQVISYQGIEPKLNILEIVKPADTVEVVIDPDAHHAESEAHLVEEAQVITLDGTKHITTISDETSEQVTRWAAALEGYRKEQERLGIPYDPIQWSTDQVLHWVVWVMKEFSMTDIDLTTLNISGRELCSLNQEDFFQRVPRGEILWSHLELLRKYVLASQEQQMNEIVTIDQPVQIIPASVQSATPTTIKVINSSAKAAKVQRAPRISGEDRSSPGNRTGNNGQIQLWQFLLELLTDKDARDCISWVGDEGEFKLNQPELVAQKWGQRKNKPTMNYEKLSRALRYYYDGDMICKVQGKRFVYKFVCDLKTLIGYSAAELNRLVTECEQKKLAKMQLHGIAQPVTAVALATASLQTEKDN
How it was run: as §1

ERG = target: T4, ERG (Homo sapiens, UniProt P11308 1-479)
T4 sequence: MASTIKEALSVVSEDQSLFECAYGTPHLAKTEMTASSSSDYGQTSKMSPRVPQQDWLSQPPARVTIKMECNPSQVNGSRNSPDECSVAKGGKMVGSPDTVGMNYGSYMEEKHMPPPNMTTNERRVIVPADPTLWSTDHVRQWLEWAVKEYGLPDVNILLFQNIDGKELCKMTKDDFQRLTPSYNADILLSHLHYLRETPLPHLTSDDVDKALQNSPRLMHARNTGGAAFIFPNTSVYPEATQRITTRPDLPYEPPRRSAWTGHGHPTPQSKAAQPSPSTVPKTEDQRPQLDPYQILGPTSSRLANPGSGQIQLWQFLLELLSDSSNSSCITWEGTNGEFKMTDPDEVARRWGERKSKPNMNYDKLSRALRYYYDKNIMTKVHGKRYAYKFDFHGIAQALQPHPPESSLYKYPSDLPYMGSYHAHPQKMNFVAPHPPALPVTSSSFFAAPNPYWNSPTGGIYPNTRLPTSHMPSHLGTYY
How it was run: as §1

ELF1 = ELF1 (Homo sapiens, UniProt P32519 1-619)
How it was run: as §1

EHF = target: T5, EHF (Homo sapiens, UniProt Q9NZC4 1-300)
T5 sequence: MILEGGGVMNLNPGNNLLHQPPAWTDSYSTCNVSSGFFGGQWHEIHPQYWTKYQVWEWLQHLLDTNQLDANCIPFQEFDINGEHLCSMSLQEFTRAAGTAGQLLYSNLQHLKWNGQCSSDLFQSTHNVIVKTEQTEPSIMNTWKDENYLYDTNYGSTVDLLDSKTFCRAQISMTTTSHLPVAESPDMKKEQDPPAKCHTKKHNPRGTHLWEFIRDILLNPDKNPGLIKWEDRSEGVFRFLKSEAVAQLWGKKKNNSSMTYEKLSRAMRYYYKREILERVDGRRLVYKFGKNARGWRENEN
How it was run: as §1

SPI1 = SPI1 (Homo sapiens, UniProt P17947 1-270)
How it was run: as §1

SPIB = SPIB (Homo sapiens, UniProt Q01892 1-262)
How it was run: as §1

ELK3 = target: T6, ELK3 (Homo sapiens, UniProt P41970 1-407)
T6 sequence: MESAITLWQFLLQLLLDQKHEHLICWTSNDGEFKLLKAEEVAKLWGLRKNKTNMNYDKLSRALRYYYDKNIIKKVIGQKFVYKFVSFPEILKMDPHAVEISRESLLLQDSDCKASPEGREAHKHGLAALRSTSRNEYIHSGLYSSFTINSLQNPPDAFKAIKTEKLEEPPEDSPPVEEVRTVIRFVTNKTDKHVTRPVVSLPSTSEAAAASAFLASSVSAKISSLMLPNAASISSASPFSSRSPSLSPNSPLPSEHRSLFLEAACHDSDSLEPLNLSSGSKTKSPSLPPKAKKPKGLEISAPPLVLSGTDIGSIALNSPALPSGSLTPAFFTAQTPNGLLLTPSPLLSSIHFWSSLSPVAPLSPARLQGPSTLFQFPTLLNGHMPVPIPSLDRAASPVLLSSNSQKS
How it was run: as §1

Chain of SPIB (Q01892 whole entry): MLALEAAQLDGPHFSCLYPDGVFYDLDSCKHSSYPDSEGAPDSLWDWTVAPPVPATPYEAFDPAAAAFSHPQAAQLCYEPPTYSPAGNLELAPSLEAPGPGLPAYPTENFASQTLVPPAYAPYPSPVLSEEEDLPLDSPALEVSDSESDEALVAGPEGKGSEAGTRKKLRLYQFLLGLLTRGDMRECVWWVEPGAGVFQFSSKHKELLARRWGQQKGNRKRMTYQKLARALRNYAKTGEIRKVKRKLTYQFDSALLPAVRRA
Chain of ELF1 (P32519 whole entry): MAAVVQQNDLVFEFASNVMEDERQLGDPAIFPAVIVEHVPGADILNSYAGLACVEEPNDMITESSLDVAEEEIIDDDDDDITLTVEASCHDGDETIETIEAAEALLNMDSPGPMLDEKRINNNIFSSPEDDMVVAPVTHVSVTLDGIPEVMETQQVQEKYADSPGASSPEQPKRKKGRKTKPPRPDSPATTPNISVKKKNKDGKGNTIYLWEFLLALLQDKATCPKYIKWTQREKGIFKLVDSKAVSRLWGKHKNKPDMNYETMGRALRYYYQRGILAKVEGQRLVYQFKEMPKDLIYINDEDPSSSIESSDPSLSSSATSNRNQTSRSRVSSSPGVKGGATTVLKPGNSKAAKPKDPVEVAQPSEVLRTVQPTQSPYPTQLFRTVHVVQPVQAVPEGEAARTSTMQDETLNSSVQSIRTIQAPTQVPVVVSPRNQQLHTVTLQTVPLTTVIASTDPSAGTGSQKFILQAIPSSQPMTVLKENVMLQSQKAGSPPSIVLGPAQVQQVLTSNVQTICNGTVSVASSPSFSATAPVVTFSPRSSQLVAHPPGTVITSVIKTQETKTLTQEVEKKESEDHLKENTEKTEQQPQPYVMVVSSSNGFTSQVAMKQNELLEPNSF

| Sequence | binding signal (FLI1) | binding signal (ELK1) | binding signal (GABPA) | binding signal (ERG) | binding signal (ELF1) | binding signal (EHF) | binding signal (SPI1) | binding signal (SPIB) | binding signal (ELK3) |
| --- | --- | --- | --- | --- | --- | --- | --- | --- | --- |
| ACTGCT | 1.44 fold enrichment (6-mer frequency, TF over GST control) | 1.45 fold enrichment (6-mer frequency, TF over GST control) | 1.29 fold enrichment (6-mer frequency, TF over GST control) | 1.29 fold enrichment (6-mer frequency, TF over GST control) | 1.35 fold enrichment (6-mer frequency, TF over GST control) | 1.41 fold enrichment (6-mer frequency, TF over GST control) | 1.46 fold enrichment (6-mer frequency, TF over GST control) | 1.36 fold enrichment (6-mer frequency, TF over GST control) | 1.26 fold enrichment (6-mer frequency, TF over GST control) |
| ATTGAC | 1.18 fold enrichment (6-mer frequency, TF over GST control) | 1.21 fold enrichment (6-mer frequency, TF over GST control) | 1.22 fold enrichment (6-mer frequency, TF over GST control) | 1.19 fold enrichment (6-mer frequency, TF over GST control) | 1.19 fold enrichment (6-mer frequency, TF over GST control) | 1.22 fold enrichment (6-mer frequency, TF over GST control) | 1.14 fold enrichment (6-mer frequency, TF over GST control) | 1.2 fold enrichment (6-mer frequency, TF over GST control) | 1.16 fold enrichment (6-mer frequency, TF over GST control) |
| TTCGCT | 1.19 fold enrichment (6-mer frequency, TF over GST control) | 1.17 fold enrichment (6-mer frequency, TF over GST control) | 1.32 fold enrichment (6-mer frequency, TF over GST control) | 1.28 fold enrichment (6-mer frequency, TF over GST control) | 1.18 fold enrichment (6-mer frequency, TF over GST control) | 1.07 fold enrichment (6-mer frequency, TF over GST control) | 1.16 fold enrichment (6-mer frequency, TF over GST control) | 1.47 fold enrichment (6-mer frequency, TF over GST control) | 1.45 fold enrichment (6-mer frequency, TF over GST control) |
| TACACC | 1.16 fold enrichment (6-mer frequency, TF over GST control) | 1.27 fold enrichment (6-mer frequency, TF over GST control) | 1.14 fold enrichment (6-mer frequency, TF over GST control) | 1.27 fold enrichment (6-mer frequency, TF over GST control) | 1.17 fold enrichment (6-mer frequency, TF over GST control) | 1.22 fold enrichment (6-mer frequency, TF over GST control) | 1.1 fold enrichment (6-mer frequency, TF over GST control) | 1.11 fold enrichment (6-mer frequency, TF over GST control) | 1.14 fold enrichment (6-mer frequency, TF over GST control) |
| TTTATC | 1.25 fold enrichment (6-mer frequency, TF over GST control) | 1.27 fold enrichment (6-mer frequency, TF over GST control) | 1.25 fold enrichment (6-mer frequency, TF over GST control) | 1.22 fold enrichment (6-mer frequency, TF over GST control) | 1.21 fold enrichment (6-mer frequency, TF over GST control) | 1.36 fold enrichment (6-mer frequency, TF over GST control) | 1.26 fold enrichment (6-mer frequency, TF over GST control) | 1.28 fold enrichment (6-mer frequency, TF over GST control) | 1.37 fold enrichment (6-mer frequency, TF over GST control) |
| CCCTAC | 1.5 fold enrichment (6-mer frequency, TF over GST control) | 1.49 fold enrichment (6-mer frequency, TF over GST control) | 1.33 fold enrichment (6-mer frequency, TF over GST control) | 1.33 fold enrichment (6-mer frequency, TF over GST control) | 1.4 fold enrichment (6-mer frequency, TF over GST control) | 1.33 fold enrichment (6-mer frequency, TF over GST control) | 1.36 fold enrichment (6-mer frequency, TF over GST control) | 1.25 fold enrichment (6-mer frequency, TF over GST control) | 1.65 fold enrichment (6-mer frequency, TF over GST control) |
| TCCGGC | 2.29 fold enrichment (6-mer frequency, TF over GST control) | 2.4 fold enrichment (6-mer frequency, TF over GST control) | 2.12 fold enrichment (6-mer frequency, TF over GST control) | 2.58 fold enrichment (6-mer frequency, TF over GST control) | 2 fold enrichment (6-mer frequency, TF over GST control) | 2.18 fold enrichment (6-mer frequency, TF over GST control) | 2.19 fold enrichment (6-mer frequency, TF over GST control) | 2.42 fold enrichment (6-mer frequency, TF over GST control) | 2.45 fold enrichment (6-mer frequency, TF over GST control) |
| TACACT | 1.41 fold enrichment (6-mer frequency, TF over GST control) | 1.57 fold enrichment (6-mer frequency, TF over GST control) | 1.51 fold enrichment (6-mer frequency, TF over GST control) | 1.58 fold enrichment (6-mer frequency, TF over GST control) | 1.5 fold enrichment (6-mer frequency, TF over GST control) | 1.62 fold enrichment (6-mer frequency, TF over GST control) | 1.54 fold enrichment (6-mer frequency, TF over GST control) | 1.5 fold enrichment (6-mer frequency, TF over GST control) | 1.51 fold enrichment (6-mer frequency, TF over GST control) |

Reference: paper PMC7862700, “An all-to-all approach to the identification of sequence-specific readers for epigenetic DNA modifications on cytosine”
